# From the OligoGym collection
# Legend:
# Test in all cases: pooled miR-30 sensor sort-seq; sequence = guide strand
# Details in all cases: shRNA
# SLC9A5 = target: SLC9A5
# SLCO4C1 = target: SLCO4C1
# SLC9A7 = target: SLC9A7
# SLC9A10 = target: SLC9A10
# SMYD3 = target: SMYD3
# SNRNP200 = target: SNRNP200
# SNN = target: SNN
# SNRNP70 = target: SNRNP70
# SNCG = target: SNCG
# SNX29 = target: SNX29
# SQRDL = target: SQRDL
# SREBF2 = target: SREBF2
# SRSF11 = target: SRSF11
# SRPK1 = target: SRPK1
# SRC = target: SRC
# Note: reference of the scale not given here.
sequence,measurement,setting,value
AAGTTGTCAAAGAACAGCCTGC,sensor-assay potency score (higher = more potent),SLC9A5,-0.191
TTGAACTTCAATACTTTTCCTA,sensor-assay potency score (higher = more potent),SLCO4C1,0.743
TATTCGAAGAACTTTCCGCTGA,sensor-assay potency score (higher = more potent),SLC9A7,0.32
TTTGTAAATATGATTGTCCATA,sensor-assay potency score (higher = more potent),SLCO4C1,-1.19
TCGACTTCTTGATTCCACCGAC,sensor-assay potency score (higher = more potent),SLC9A7,0.212
TTCTCTGTCTCTGAACTGTCGC,sensor-assay potency score (higher = more potent),SLC9A5,-0.349
TTTTTCGTAACAGACAATCTTC,sensor-assay potency score (higher = more potent),SLC9A10,-0.245
TTGAAAGCTGTCGTTGTTGGGT,sensor-assay potency score (higher = more potent),SLC9A7,-0.0314
TTATTTAAAAAGTATCACCTTA,sensor-assay potency score (higher = more potent),SLCO4C1,0.0246
TACAACACCTGTAAATCCGCAG,sensor-assay potency score (higher = more potent),SLC9A7,-0.278
TAACATTTCTTTCTTCTTGAAT,sensor-assay potency score (higher = more potent),SLC9A10,-0.801
TACAAGTCCAGCCTGCTGCAAG,sensor-assay potency score (higher = more potent),SLC9A5,-0.602
TTAAGCTGTATCCAGCATGAAA,sensor-assay potency score (higher = more potent),SLC9A7,-1.54
TTCATTCTGGTCCTCTTCGGAG,sensor-assay potency score (higher = more potent),SLC9A7,-1.15
TAGAGCGTGGATCAGAAGGTAG,sensor-assay potency score (higher = more potent),SLC9A5,-0.999
TTGTCTGTGATTAACACACCTT,sensor-assay potency score (higher = more potent),SLCO4C1,-0.412
TTTATCTGAGAGCTGTCCCATA,sensor-assay potency score (higher = more potent),SLC9A7,-0.106
TCTTCTTTAAGCTGTATCCAGC,sensor-assay potency score (higher = more potent),SLC9A7,-0.509
TTGGTTATCGTACACCTGGGGA,sensor-assay potency score (higher = more potent),SLC9A7,-0.959
TATCGGAAAATCTTTCTCCTTT,sensor-assay potency score (higher = more potent),SLC9A10,-0.118
TTTGGTAAACTTAGTCACGTTG,sensor-assay potency score (higher = more potent),SLC9A7,-0.343
TAGACTAATATATTTGTTCAGT,sensor-assay potency score (higher = more potent),SLCO4C1,-0.742
TATATGAACAAATTCCACCCAC,sensor-assay potency score (higher = more potent),SLC9A10,-0.00398
TATCACAGCAGCTGTGTCCTGA,sensor-assay potency score (higher = more potent),SLC9A5,0.318
AAGGTCTAGACTTAGACCCAGA,sensor-assay potency score (higher = more potent),SLC9A5,-1.07
TTAAGCAACAGGCCTGAACTGA,sensor-assay potency score (higher = more potent),SLC9A5,-1.07
TAGTCTTTGGTCAAAATCCATA,sensor-assay potency score (higher = more potent),SLC9A10,-1.27
TAAGACTTGAAAGCTGTCGTTG,sensor-assay potency score (higher = more potent),SLC9A7,0.00174
TTAACTACAATACCTTGCGTGA,sensor-assay potency score (higher = more potent),SLCO4C1,-0.96
TTGAACTGGATGCACCAGTGGG,sensor-assay potency score (higher = more potent),SLC9A5,-0.899
TTCGTAACAGACAATCTTCTAC,sensor-assay potency score (higher = more potent),SLC9A10,0.0134
TTGTCAAAGAACAGCCTGCTAG,sensor-assay potency score (higher = more potent),SLC9A5,-0.67
TTTATGTTTAGGAACAAACTTT,sensor-assay potency score (higher = more potent),SLC9A10,-0.563
TTGAATAATATTATCACAGAAT,sensor-assay potency score (higher = more potent),SLCO4C1,-0.992
TTGAAATGTGCAACAAACCGAT,sensor-assay potency score (higher = more potent),SLC9A10,0.415
TTACTTTCCGAGACAGGTGAAA,sensor-assay potency score (higher = more potent),SLC9A5,-0.787
TTCTGCTGGAAGACCTCCTTGT,sensor-assay potency score (higher = more potent),SLC9A5,0.342
TAATGAAGCATGAAACAGCAGT,sensor-assay potency score (higher = more potent),SLC9A7,-0.713
TATATGATTCAGATACACCAGC,sensor-assay potency score (higher = more potent),SLCO4C1,-0.633
TAATATTCAAGTATGCTGCTTC,sensor-assay potency score (higher = more potent),SLCO4C1,0.868
TAACTTTACAAGTAACACTTAT,sensor-assay potency score (higher = more potent),SLCO4C1,-0.974
TAGCACTACAGTATTTGGCGAC,sensor-assay potency score (higher = more potent),SMYD3,0.0593
TACAGTGTTAAACACCTGGGTC,sensor-assay potency score (higher = more potent),SNRNP200,-1.05
AATGAGGATGACGATGACTGTG,sensor-assay potency score (higher = more potent),SNN,-0.905
TCCTCTGACTGGCTGATGCGCT,sensor-assay potency score (higher = more potent),SNN,-1.54
TCGCTCGTGTTCGTACTCGATG,sensor-assay potency score (higher = more potent),SNRNP70,-1.13
TTACAGTAGTAGCTCCATCAAA,sensor-assay potency score (higher = more potent),SNN,-1.39
TTGATAGGTCCGTACACCTCAA,sensor-assay potency score (higher = more potent),SNRNP70,-0.456
TTGCGCACCACCCCGGAGGTGA,sensor-assay potency score (higher = more potent),SNCG,-1.19
TATCTTGGTAAAGACTCTCAAA,sensor-assay potency score (higher = more potent),SNRNP200,-1.23
TTGCAGAAGAACGTTGATCTTA,sensor-assay potency score (higher = more potent),SNRNP200,-0.0878
TTCTCTCCACGCACGGTCCCTT,sensor-assay potency score (higher = more potent),SNN,-1.08
TACTTGACCAGATTGTTCTTGT,sensor-assay potency score (higher = more potent),SNRNP200,0.676
TTGGTCTTCTCGGCCACTGAGG,sensor-assay potency score (higher = more potent),SNCG,-1.32
TGACTGGCTGATGCGCTGCAGC,sensor-assay potency score (higher = more potent),SNN,-1.74
CTGTACAACATTCTCCTTGGTC,sensor-assay potency score (higher = more potent),SNCG,-1.03
TATTCTTTTGATAGGTCCGTAC,sensor-assay potency score (higher = more potent),SNRNP70,-0.682
TTTGGATGCCACACCCTCCTGT,sensor-assay potency score (higher = more potent),SNCG,-0.0802
TTGAACTCAGAGGACAATGAGA,sensor-assay potency score (higher = more potent),SNRNP200,-0.903
TCTCCTCGTCCTCTGACTGGCT,sensor-assay potency score (higher = more potent),SNN,-0.606
TTTCTCTCCACGCACGGTCCCT,sensor-assay potency score (higher = more potent),SNN,-1.1
TTCACTAGCACATGGTATCTGG,sensor-assay potency score (higher = more potent),SNRNP200,-0.256
TACACCTCAAACTCTCTCCGGA,sensor-assay potency score (higher = more potent),SNRNP70,0.28
TTGGCCTTTCTCTCCACGCACG,sensor-assay potency score (higher = more potent),SNN,-1.27
TTCTTGAAGAAATCCTTCTTGG,sensor-assay potency score (higher = more potent),SNRNP200,-0.674
TAGCGGGAGGTGTCATCGCGGC,sensor-assay potency score (higher = more potent),SNRNP70,-0.939
TTTCATTCTTTAGAACAGCTAG,sensor-assay potency score (higher = more potent),SNRNP200,0.0872
TTAAGCTCTGTCTCCACTTCTT,sensor-assay potency score (higher = more potent),SNRNP70,-0.388
TAAGCTCTGTCTCCACTTCTTG,sensor-assay potency score (higher = more potent),SNRNP70,-0.943
TGGTCTTTTCCACCGCACCCAC,sensor-assay potency score (higher = more potent),SNCG,-1.77
TTGGATGCCACACCCTCCTGTT,sensor-assay potency score (higher = more potent),SNCG,-1.09
TGCACTGACAACTCCAACTTGG,sensor-assay potency score (higher = more potent),SNRNP200,-0.38
ATGACGATGACTGTGACCACGC,sensor-assay potency score (higher = more potent),SNN,-0.588
TCCTCTTCTGGTACCACCGAGG,sensor-assay potency score (higher = more potent),SNRNP70,-1.82
TTGTTCTCAATGGTCTTGGTGA,sensor-assay potency score (higher = more potent),SNRNP200,-0.0384
TTGGGAGTCATCAGCTTGGCCT,sensor-assay potency score (higher = more potent),SNN,-0.835
TTCTCCTTGGTCTTGGCTCCCA,sensor-assay potency score (higher = more potent),SNCG,-0.654
TCAGCTTGGCCTTTCTCTCCAC,sensor-assay potency score (higher = more potent),SNN,-0.343
AATCTTCTTGCCATCTGCGTGT,sensor-assay potency score (higher = more potent),SNRNP70,-0.116
TCCTCGTCCTCTGACTGGCTGA,sensor-assay potency score (higher = more potent),SNN,-1.43
AATATCGCTCGCATCAACCGGC,sensor-assay potency score (higher = more potent),SNRNP200,0.041
TGTAATGAGGTGCTCGTCCTGG,sensor-assay potency score (higher = more potent),SNRNP200,-0.352
TTCATCGTCTTTTATCCGGATG,sensor-assay potency score (higher = more potent),SNX29,-0.658
TTTCATATGAAATCACTTGGGT,sensor-assay potency score (higher = more potent),SQRDL,0.204
TCGAATGACAGGACACTGCGGC,sensor-assay potency score (higher = more potent),SREBF2,-0.313
TTTATGATTGACCTGCTGCAAG,sensor-assay potency score (higher = more potent),SREBF2,-1.02
TTGATTACTGACAAATTGCAGC,sensor-assay potency score (higher = more potent),SREBF2,-0.488
TTGCACTTCTAGAACGTCTGGC,sensor-assay potency score (higher = more potent),SRSF11,0.928
TAACTTTCGGATCACATGGTAT,sensor-assay potency score (higher = more potent),SRPK1,-1.15
TATCTGGTTCTATAGCAGCAGA,sensor-assay potency score (higher = more potent),SRSF11,-1.33
TTCCATAAGCGTTTGATCCTGG,sensor-assay potency score (higher = more potent),SRPK1,0.385
TTATAGGTGTACAAGAGTCTGT,sensor-assay potency score (higher = more potent),SRPK1,-0.536
TGAAACCACAGCATACAACTGC,sensor-assay potency score (higher = more potent),SRC,0.358
TTCTTTACTAGAGGTATCCGAT,sensor-assay potency score (higher = more potent),SRSF11,-0.524
TTCGCTTCTCTAGTAATTCTGC,sensor-assay potency score (higher = more potent),SRPK1,0.131
TCCGACTTGATGGTGAAGCGGC,sensor-assay potency score (higher = more potent),SRC,-0.784
TAAGCTTCAGCAACTGATCTGC,sensor-assay potency score (higher = more potent),SRSF11,0.509
TACATCTTTATCACTCTCTGAT,sensor-assay potency score (higher = more potent),SRSF11,0.584
TACAATAATCATTAGGATCTTC,sensor-assay potency score (higher = more potent),SRPK1,-0.347
TCATGCAGGAACACCTTGCGGT,sensor-assay potency score (higher = more potent),SREBF2,0.123
TAGCATTATGTAGATCCTCTTT,sensor-assay potency score (higher = more potent),SRPK1,-0.224
TATTCTTTGACATTTTGTCAGC,sensor-assay potency score (higher = more potent),SRPK1,-0.83
TTAGCTTCGTCTTCAAAGCCTG,sensor-assay potency score (higher = more potent),SREBF2,-0.243
TTTCGTGGTCTCACTTTCTCGC,sensor-assay potency score (higher = more potent),SRC,0.127
TTAACAATCATCTGCTGGCAGT,sensor-assay potency score (higher = more potent),SREBF2,-1.13
TATGTGTTCCATTAACTCCTGA,sensor-assay potency score (higher = more potent),SRPK1,-0.508
TTTAAAGTCATCTAGTAGTTGA,sensor-assay potency score (higher = more potent),SRPK1,-0.439
TAGTTGAACAACCATTTCTCTA,sensor-assay potency score (higher = more potent),SRPK1,-1.08
TCTGTGTTGTTGACAATCTGGA,sensor-assay potency score (higher = more potent),SRC,0.0722
TGTCTGTCCTGTGCTGAGCGAG,sensor-assay potency score (higher = more potent),SRC,-1.15
TAAAATGAGAGCGCACAGCTGC,sensor-assay potency score (higher = more potent),SREBF2,-0.945
TAACAGGAGCTTTATAACCATT,sensor-assay potency score (higher = more potent),SRSF11,-1.45
TTTGATGATCCACTTGAGCAGA,sensor-assay potency score (higher = more potent),SRPK1,-0.465
TTTGATGTAATCAATGGCCTTC,sensor-assay potency score (higher = more potent),SREBF2,0.209
TTTGTCTTTATCTTTCTTCTTC,sensor-assay potency score (higher = more potent),SRSF11,0.407
TCTCGCACGAGGAAGGTCCCTC,sensor-assay potency score (higher = more potent),SRC,-0.579
TGTGTTGTTGACAATCTGGAGC,sensor-assay potency score (higher = more potent),SRC,-0.666
TTCACAGCTCTCTTCTTCCTGG,sensor-assay potency score (higher = more potent),SREBF2,0.117
TTAGGGACTGTGCTTCTCGTAC,sensor-assay potency score (higher = more potent),SRSF11,-0.978
TAGAACGTGATCTTGATCTTGA,sensor-assay potency score (higher = more potent),SRSF11,0.589
